Most compounds without a hit are left out; they make up all but 4.8% or so of the library.
DAX1 inh-1 – DAX1 (NR0B1) inhibitors, primary screen, cell-based, HEK293, Gal4-DAX1, luciferase luminescence; Nuclear receptor subfamily 0 group B member 1 (Homo sapiens), P51843; HEK293 Gal4-DAX1 luciferase reporter; inhibition, % at 6.75 µM; 0.99% of 340,000 active; AID 504766, 2011;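 active means inhibition above the mean over all tested compounds plus 3 SD, cut at about 4.2% in these data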;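 further: inhibition shows as a rise in luminescence from relieved DAX1 repression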
Target sequence (P51843 207-470 limits assumed): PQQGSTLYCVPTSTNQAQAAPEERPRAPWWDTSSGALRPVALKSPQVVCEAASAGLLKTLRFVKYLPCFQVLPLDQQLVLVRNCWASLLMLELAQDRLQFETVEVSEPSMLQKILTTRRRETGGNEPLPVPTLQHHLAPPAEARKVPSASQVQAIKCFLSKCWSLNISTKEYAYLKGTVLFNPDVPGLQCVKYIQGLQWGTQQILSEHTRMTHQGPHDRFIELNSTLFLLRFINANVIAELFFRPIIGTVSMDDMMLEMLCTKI
hcDAF-12 act – H. contortus DAF-12 nuclear receptor activators, primary screen, cell-based, luminescence, HEK293, lit1-tk-luc reporter; HEK293 hcDAF-12 lit1-tk-luc reporter; 0% DMSO, 100% Δ7-dafachronic acid; activation, % at 6.8 µM; 1.4% of 370,000 active; AID 652067, 2013;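 active means activation above the mean of all tested compounds plus 3 SD, cut at about 5.5% in these data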
ssDAF12 agonist – S. stercoralis DAF-12 nuclear receptor activators, primary screen, cell-based, luminescence, HEK293, GRIP1 co-expression, lit1-tk-luc. activation, % at 6.8 µM. 1% of 370,000 active. HEK293 ssDAF-12/GRIP1 lit1-tk-luc reporter; % of 3 µM dafachronic acid response. Nuclear hormone receptor DAF-12 (Strongyloides stercoralis);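 active means activation above the mean over all tested compounds plus 3 SD, cut at about 0.9% in these data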
DAX1 inh-2 – DAX1 (NR0B1) inhibitors on StAR promoter, primary screen, cell-based, luminescence, SF-1 (NR5A1), full-length DAX-1. HEK293T StAR-luciferase reporter, SF-1/DAX-1 repression relief. inhibition, % at 6.8 µM. 1.1% of 370,000 active;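 active means inhibition above the mean over all tested compounds plus 3 SD, cut at about 3.6% in these data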;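 further: higher inhibition means more luminescence from relief of DAX-1 repression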
SMARCA2 act – SMARCA2 (BRM) function activators, primary screen, cell-based, luminescence, high throughput; MG213 cells, MMTV-luciferase reporter, dexamethasone, overnight; activation, % at 9.1 µM; 1% of 370,000 active; AID 652017, 2013; in the data active means activation above about 7.8%
hgDAF12 agonist – H. glycines DAF-12 receptor agonists, primary screen, cell-based, luminescence, HEK293, GAL4 fusion, UAS-luciferase; activation, % at 6.8 µM; 1.8% of 370,000 active; Nuclear hormone receptor DAF-12 (Heterodera glycines), GAL4 fusion; HEK293 GAL4-hgDAF12 UAS-luciferase reporter, agonist luminescence; normalized to butyrate control;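 active means activation above a cutoff set at the mean of all screened compounds plus 3 SD, cut at about 10% in these data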
DAX1 conf – DAX1 (NR0B1) inhibitors relieving SF-1 repression, confirmation, cell-based, luminescence, HEK293T, full-length DAX-1, SF-1 activated StAR promoter | shares compounds with DAX1 inh-2 | HEK293T StAR-promoter luciferase reporter, SF-1/DAX-1 repression | inhibition, % at 6.8 µM | 87% of 2,400 active;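 active means inhibition above the average of every tested compound plus 3 SD, cut at about 3.8% in these data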
SF1 AF2mut Luc – StAR reporter signal changes without DAX1, counter-screen for DAX1 inhibitor project, cell-based, luminescence, AF-2 mutant SF-1, transactivation; inhibition, % at 6.8 µM; 78% of 2,400 active; HEK293 StAR-luciferase, SF-1 AF2 mutant; shares compounds with DAX1 inh-2;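 active means inhibition above the mean of all tested compounds plus 3 SD, cut at about 3% in these data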
SMARCA2 conf – SMARCA2 (BRM) function activators, confirmation, cell-based, luminescence, triplicate | activation, % at 9.1 µM | 30% of 3,500 active | MG213 cells, MMTV-luciferase with dexamethasone, overnight; MG213 cells expressing E1A, Rb sequestered; DMSO wells 0%, reference activator 100% | shares compounds with SMARCA2 act | AID 652260, 2013;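 active means activation above its plate's cutoff, the mean activation of tested wells plus 3 SD, cut at about 7.9% in these data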
VP16 Luc act – GAL4-VP16 luciferase reporter activation, counter-screen for SMARCA2 (BRM) activator project, cell-based, pG5luc, luminescence, high throughput | HEK293 GAL4-VP16 pG5luc reporter; scaled: DMSO wells 0%, SAHA wells 100% | 41% of 3,500 active | activation, % at 9.1 µM | shares compounds with SMARCA2 act;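 active means activation above the solvent-only control well mean plus 3 SD, averaged across control plates, cut at about 5.2% in these data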
LXRb hcDAF ctr – LXR agonists, Gal4 luciferase reporter, confirmation, counter-screen for hcDAF-12 agonist project, cell-based, luminescence, HEK293, H. contortus campaign; AID 743027, 2013; shares compounds with hcDAF-12 act; activation, % at 6.8 µM; 3,400 tested, under 10 active; HEK293 Gal4-LXR tk-luc reporter, 24 h; normalized: DMSO 0%, positive control 100%;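 active means mean percent activation of the reporter above a cutoff set as the average over tested compounds plus their standard deviation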
Target sequence (P55055 whole entry, looked up, the tested form may be a part): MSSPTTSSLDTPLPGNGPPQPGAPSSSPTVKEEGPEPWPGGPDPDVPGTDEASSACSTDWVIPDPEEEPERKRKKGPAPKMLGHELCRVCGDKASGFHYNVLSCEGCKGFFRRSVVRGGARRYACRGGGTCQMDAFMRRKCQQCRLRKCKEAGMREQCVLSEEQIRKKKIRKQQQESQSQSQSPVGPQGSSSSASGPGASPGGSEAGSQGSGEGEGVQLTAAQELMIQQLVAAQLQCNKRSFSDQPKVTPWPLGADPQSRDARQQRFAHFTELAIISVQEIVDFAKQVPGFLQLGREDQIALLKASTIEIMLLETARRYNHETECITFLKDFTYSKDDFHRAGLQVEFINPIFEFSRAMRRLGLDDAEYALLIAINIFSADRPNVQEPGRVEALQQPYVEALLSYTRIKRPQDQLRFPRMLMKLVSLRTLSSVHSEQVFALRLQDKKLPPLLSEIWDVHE
hcDAF12 conf – H. contortus DAF-12 receptor agonists, confirmation, cell-based, luminescence, HEK293, lit1-tk-luc, triplicate. shares compounds with hcDAF-12 act. AID 743032, 2013. HEK293 hcDAF-12 lit1-tk-luc reporter; % of Δ7-dafachronic acid response. activation, % at 6.8 µM. 61% of 3,400 active;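 active means mean activation across triplicate tests above the threshold derived from the earlier primary screen, cut at about 5.5% in these data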
hgDAF12 ag – H. glycines DAF-12 receptor agonists, confirmation, cell-based, luminescence, HEK293, GAL4-LBD fusion | shares compounds with hgDAF12 agonist | HEK293 GAL4-hgDAF12 luciferase reporter, agonist mode; percent of butyrate response | activation, % at 6.8 µM | 80% of 3,300 active;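 active means mean activation over triplicate wells above the hit cutoff derived from the earlier primary screen, cut at about 11% in these data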
LXRb DAF12 ctr – LXR agonists, Gal4 luciferase reporter, confirmation, counter-screen for hgDAF-12 agonist project, cell-based, luminescence, HEK293, H. glycines campaign; shares compounds with hgDAF12 agonist; 24 h; activation, % at 6.8 µM; 3,300 tested, under 10 active;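 active means mean activation of the triplicate above a set limit carried over from the primary screen, none filed active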
A number is an active result; n = inactive; x = no result given.

SMILES | DAX1 inh-1 | hcDAF-12 act | ssDAF12 agonist | DAX1 inh-2 | SMARCA2 act | hgDAF12 agonist | DAX1 conf | SF1 AF2mut Luc | hgDAF12 ag | LXRb DAF12 ctr | others
CCCC(=O)NC(=S)Nc1cccc(NC(=O)c2ccccc2)c1 | n | n | n | n | n | n | x | x | x | x
CC(C(=O)O/N=C(\N)c1cccnc1)c1ccc([N+](=O)[O-])cc1 (centres undefined) | n | n | n | n | n | n | x | x | x | x
COc1ccc2c(c1)C(=O)C1(CC2)OC1c1cccnc1 (centres undefined) | n | n | n | n | n | n | x | x | x | x
CCC1CCC/C1=N\NC(=O)c1ccoc1C (centres undefined) | n | n | n | 11 | n | 17 | n | n | n | n
CC(C)N1CCC(=NNC(=O)c2cccs2)CC1 | n | 6.1 | 1.5 | 9.6 | n | 14 | n | n | n | n
N#C/C(=N\Nc1ccc(Cl)cc1)C(=N)N1CCCCCC1 | 10.4 | n | n | 7.6 | n | 17.9 | 21.5 | 8.8 | 24.4 | n
O=C(CNC(=O)c1cccs1)Nc1ccc2c(c1)OCCO2 | n | n | n | 12 | n | 17 | 8.0 | 4.0 | 16 | n
CC(=O)Nc1ccc(NC(=O)c2ccc(-c3ccccc3Cl)o2)cc1 | n | n | n | n | n | n | x | x | x | x
COc1ccc2c(c1OC)C(=O)OC2Nc1nc(-c2ccc(-c3ccccc3)cc2)cs1 (centres undefined) | n | 9.1 | 0.9 | 5.1 | n | 21.3 | 10.4 | 6.5 | 13.6 | n | LXRb hcDAF ctr=n;hcDAF12 conf=n
O=C(Nc1ccc2c(c1)OCCO2)C1C(c2ccccc2)=Nc2ccccc2N1C(=O)c1cccnc1 (centres undefined) | x | 11 | n | 13 | n | 20 | 20 | 7.9 | 12 | n | LXRb hcDAF ctr=n;hcDAF12 conf=7.1
O=C1Nc2ccccc2C1=Nc1ccc2[nH]c3ccccc3c2c1 | n | n | n | n | n | n | x | x | x | x
CN(C)c1ccc(NC(=O)Nc2cccc(Cl)c2)cc1 | n | n | n | n | 9.7 | 17 | x | x | 16 | n | SMARCA2 conf=n;VP16 Luc act=15
Cc1ccccc1CC(=O)Nc1nnc(-c2cccnc2)s1 | x | n | n | n | n | n | x | x | x | x
O=C1NN(c2cccc(Br)c2)C(=O)/C1=C\c1ccc(N2CCOCC2)cc1 | n | x | x | x | x | x | x | x | x | x
COc1ccc(OCc2cc(C(=O)N3CCOCC3)no2)c(Cl)c1 | n | n | n | 7.4 | n | 13.3 | 9.8 | 7.5 | 14.9 | n
N/C(=N\OC(=O)c1ccccc1Cl)c1ccncc1 | n | 6.2 | n | 5.6 | n | 14 | 6.8 | 5.3 | 13 | n
CCOc1ccc(-c2ccc(SCC)nn2)cc1 | n | n | n | 7.9 | n | 24 | 14 | 6.7 | 19 | n
COc1ccc2nc(/N=C(\N)NC(=O)C(C)(C)C)nc(C)c2c1 | n | n | n | n | n | n | x | x | x | x
O=C1CCC(C(=O)N(CCO)Cc2ccccc2)CN1CC1CCCCC1 (centres undefined) | n | n | n | n | n | n | x | x | x | x
Cn1cccc1C(=O)C(=O)Nc1ccc(Cl)cc1 | n | 11 | 1.4 | 5.1 | n | 14 | 15 | 9.2 | 20 | n | LXRb hcDAF ctr=n;hcDAF12 conf=8.6
N#C/C(=N\Nc1ccccc1[N+](=O)[O-])C(=N)N1CCCCC1 | 7.4 | 7.9 | 1.0 | 8.0 | n | 13.6 | 14.2 | 8.1 | 17.7 | n | LXRb hcDAF ctr=n;hcDAF12 conf=8.6
CCOc1ccccc1N1CC(C(=O)NC2CCCCCC2)CC1=O (centres undefined) | n | n | n | n | n | n | x | x | x | x
N/C(=N\OC(=O)c1cc(Cl)ccc1Cl)c1ccncc1 | n | n | n | n | n | n | x | x | x | x
CCc1nc2ccc(C(=O)Nc3cccc(OCC(=O)N(C)C)c3)cn2c1N(C)Cc1ccc(OC)cc1 | x | n | n | n | n | n | x | x | x | x
O=C(Nc1nc2c(F)cccc2s1)c1ccco1 | n | 5.6 | n | 4.8 | n | 16 | 6.8 | 6.7 | 17 | n
CCOc1ccc(/C=C/C(=O)N2CCOCC2)cc1OC | n | n | n | n | n | n | x | x | x | x

Screens (PubChem)
